Activity calls are given as the source filed them. Rule for the calls: active = hit-call score of the fitted dose curve at least 0.9, where 1 is the maximum; inactive = score below 0.9.

The assay can be described thus: APR_HepG2_NuclearSize_1hr: Apredica 1-hour HepG2 Assay for Nuclear Size (AID 2282670). The following applies: high-content imaging, actives raise or lower the signal. Here is the method: APR_HepG2_1hr is a cell-based, multiplexed-readout assay that uses HepG2, a human liver cell line, with measurements taken at 1 hour after chemical dosing in a 384-well plate.APR_HepG2_NuclearSize_1hr is one of 10 assay component(s) measured or calculated from the APR_HepG2_1hr assay. It is designed to make measurements of cell phenotype, a form of morphology reporter, as detected with fluorescence intensity signals by HCS Fluorescent Imaging technology.Data from the assay component APR_HepG2_NuclearSize_1hr was analyzed into 1 assay endpoint. This assay endpoint, APR_HepG2_NuclearSize_1hr, was analyzed with bidirectional fitting relative to DMSO as the negative control and baseline of activity. Using a type of morphology reporter, measures of all nuclear dna for gain or loss-of-signal activity can be used to understand the signaling at the nuclear-level. Furthermore, this assay endpoint can be referred to as a primary readout, because this assay has produced multiple assay endpoints where this one serves a signaling function. To generalize the intended target to other relatable targets, this assay endpoint is annotated to the cell morphology intended target family, where the subfamily is organelle conformation.
Cells were treated with dimethyl sulfoxide (DMSO) as a solvent control at a final concentration of 0.5% v/v or with compounds in DMSO with a resulting final DMSO concentration of 0.5% v/v. Compound treatment was done at concentrations of 0.39, 0.78, 1.56, 3.12, 6.24, 12.5, 25, 50, 100, and 200 uM in duplicate on each plate. Cells were treated with compounds for 1, 24, or 72 hr. Carbonyl […] m-chloro-phenylhydrazone (CCCP) and taxol were used as positive controls for mitochondrial function and cytoskeletal stability, respectively; DMSO served as the negative control for this experiment. Cells were fixed by the direct addition of 50 uL formaldehyde in Hank's Balanced Salt Solution (HBSS) to a final concentration of 3.7%. After incubation in the fixation medium for 30 min at room temperature (293-298 K), cells were rinsed twice with HBSS and treated with cell permeabilization buffer (16 uL of 0.5% Triton X-100) for 10 min at room temperature (293-298 K) before labeling. For mitochondrial membrane potential and mitochondrial measurements, pre-fixed cells were incubated with 50 uL of MitoTracker Red CMXRos (Invitrogen) at a concentration of 250 nM for 30 min before fixation. In the remaining cases, post-fixed cells were labeled by incubation with a multiplexed mixture of primary antibodies in HBSS for 60 min at room temperature (293-298 K) to detect immunoreactivity of c-Jun (1:500), phospho-histone H3 (1:100), phospho-histone H2A.x (1:200), p53 (1:400), alpha-tubulin (1:200) and Hoechst 33342 (2 ug/mL). Cells were labeled for multiplexed imaging on two separate plates: a) Hoechst 33342, MitoTracker Red, phospho-histone H3, and alpha-tubulin, and b) Hoechst 33342, phospho-histone H2A.x, and c-Jun. A final rinse with HBSS (50 uL) was performed before analysis. The primary and secondary antibodies for the proteins were phospho-histone H3 (rabbit anti-phospho-histone H3 and FITC-donkey anti-rabbit IgG), phospho-histone H2A.x (mouse anti-phospho-histone H2A.x and FITC-donkey anti-mouse IgG), c-Jun (rabbit anti-phospho-c-Jun and Cy3-donkey anti-rabbit IgG), p53 (sheep anti-p53 and Cy5-donkey anti-sheep IgG), alpha-tubulin (mouse anti-alpha-tubulin and Cy5-donkey anti-mouse IgG). These antibodies are available as the CellCiphr HepG2 assay kit (Millipore).Digital images of each well were captured using a Cellomics ArrayScan VTI (Thermo Scientific Cellomics) (0.8 NA objective, 0.63x optical coupler, and XF-93 filter set) at 20x magnification. The images were acquired using the autofocus feature of the ArrayScan instrument, which entails the following steps. First, the camera focuses on channel 1 (Hoechst 33342), where nuclei are identified. Second, a Z offset of 1 um is used for capturing mitochondria (MitoTracker Red). […]
As to `O=C(O)COc1ccc(Cl)cc1Cl`, the outcome was inactive.
Consider `COC(=O)c1ccccc1CS(=O)(=O)NC(=O)Nc1nc(OC)cc(OC)n1`, for which the molecule was classed as inactive.
With `COP(=O)(OC)OC=C(Cl)Cl`, the result was inactive.
Take `Oc1ccc(Cl)cc1Cc1ccccc1`: the AC50 (commonly the concentration at which the activity in the assay is half-maximal) was 112 µM (active).
Consider `CNC(=O)CSP(=S)(OC)OC`, for which the call was inactive.
On the same count and under the same terms, the value for `CCOc1nc(NC)nc(NC(=O)NS(=O)(=O)c2ccccc2C(=O)OC)n1` was “inactive”; that for `CCC(C)(NC(=O)c1cc(Cl)c(C)c(Cl)c1)C(=O)CCl` (stereo not given) was “inactive”; that for `Clc1ccccc1-c1nnc(-c2ccccc2Cl)nn1` was “inactive”.
On the same count and under the same terms, as for `O=C(NC(=O)c1c(F)cccc1F)Nc1ccc(OC(F)(F)C(F)OC(F)(F)F)c(Cl)c1` (stereo not given), the entry is “inactive”.
For the molecule `COC(=O)c1ccccc1S(=O)(=O)NC(=O)Nc1nc(C)nc(OC)n1`, the outcome was inactive.
Same read-out and setting: the value for `CCC(C)(C)C(=O)OC1=C(c2ccc(Cl)cc2Cl)C(=O)OC12CCCCC2` was “inactive”; that for `CNC(=O)/C=C(\C)OP(=O)(OC)OC` was “inactive”; that for `CCCN(CCC)c1c([N+](=O)[O-])cc(C(F)(F)F)cc1[N+](=O)[O-]` was “inactive”.
With `C#CCN1C(=O)COc2cc(F)c(N3C(=O)C4=C(CCCC4)C3=O)cc21`, the call was inactive.
On the same count and under the same terms, as for `CC(C)N(C(=O)COc1nnc(C(F)(F)F)s1)c1ccc(F)cc1`, the entry is “inactive”; as for `COP(=S)(OC)Oc1ccc(SC)c(C)c1`, “inactive”.
Still for that read-out and setting: the value for `CN1CSC(=S)N(C)C1` was “inactive”; that for `O=S(=O)(O)C(F)(F)C(F)(F)C(F)(F)C(F)(F)C(F)(F)C(F)(F)C(F)(F)C(F)(F)F` was “inactive”.
For `Cc1cc(C)nc(NC(=O)NS(=O)(=O)c2ccccc2C(=O)OC2COC2)n1`, the result was inactive.
Consider `C[C@H]1[C@H](c2ccc(Cl)cc2)SC(=O)N1C(=O)NC1CCCCC1`, for which the molecule was classed as inactive.
Turning to `CCOC1Oc2ccc(OS(C)(=O)=O)cc2C1(C)C` (stereo not given), the outcome was inactive.
Consider `OCCOc1ccccc1`, for which the molecule was called inactive.
Regarding `COc1cc(OC)nc(NC(=O)NS(=O)(=O)c2cc(NC=O)ccc2C(=O)N(C)C)n1`, the result was inactive.
Still for that read-out and setting: as for `COC(=O)c1ccccc1S(=O)(=O)NC(=O)N(C)c1nc(C)nc(OC)n1`, the entry is “inactive”; as for `ClC1C(Cl)C(Cl)C(Cl)C(Cl)C1Cl` (stereo not given), “inactive”; as for `CCS(=O)(=O)c1cccnc1S(=O)(=O)NC(=O)Nc1nc(OC)cc(OC)n1`, “inactive”.
Consider `O=C(O)C(F)(F)C(F)(F)C(F)(F)C(F)(F)C(F)(F)C(F)(F)C(F)(F)F`, for which the molecule was classed as inactive.
Still for that read-out and setting: the value for `N#CN` was “inactive”; that for `O=[N+]([O-])/N=C1\NCCN1Cc1ccc(Cl)nc1` was “inactive”; that for `O=C(Nc1ccccc1)Nc1cnns1` was “inactive”.
As for `O=[N+]([O-])c1c(Cl)c(Cl)c(Cl)c(Cl)c1Cl`, the result was inactive.
`CC1(C)C(C=C(Cl)Cl)C1C(=O)OC(C#N)c1ccc(F)c(Oc2ccccc2)c1` (stereo not given): the result was inactive.
With `CC(C)OC(=O)Nc1cccc(Cl)c1`, the molecule was called inactive.
As to `Cc1[nH]c(=O)n(C(C)(C)C)c(=O)c1Cl`, the result was inactive.
For the molecule `O=C1c2ccccc2C(=O)N1SC(Cl)(Cl)Cl`, the outcome was inactive.
Regarding `CCN(CC)C(=O)SCc1ccc(Cl)cc1`, the outcome was inactive.
Take `O=C(O)CCCOc1ccc(Cl)cc1Cl`: the call was inactive.
Turning to `CC1(c2ccc(Oc3ccccc3)cc2)OC(=O)N(Nc2ccccc2)C1=O` (stereo not given), the call was inactive.
Turning to `CCOCN(C(=O)CCl)c1c(C)cccc1CC`, the molecule was classed as inactive.
On to `CCCN(CCOc1c(Cl)cc(Cl)cc1Cl)C(=O)n1ccnc1`, for which the molecule was called inactive.

For the origin of these results see PubChem BioAssay (EPA / NIEHS).
